From PubChem
Giardia kill = kills Giardia lamblia | Giardia lamblia trophozoite viability | activity change, % at 7.66 µM, hits read low | hit rate 0.15% among 340,000 | AID 540267; in the data active = activity change below about -80%; inconclusive = between about -30% and that limit;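 also: parasites exposed to compound for two days anaerobically before the ATP read; % is scaled to controls: 0 for no effect and ±100 for the full control effect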
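Giardia lamblia trophozoites (100 cells/well) were incubated with compounds for 48 h at 37 deg C under anaerobic conditions. Viability was read as ATP content by one-step luminescence after 15-30 min at room temperature.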
B2AR arrestin = beta2AR (human) beta-arrestin recruitment activity. Potency, µM (titrated, usually from 46.1 µM), inactives show at the highest dose activation, most hits filed as activators. hit rate 0.02% among 330,000. P07550. beta-arrestin recruitment to beta2AR, cell-based reporter. AID 492947; active = well fitted activation curve with a large enough effect; inconclusive = small, poorly fitted or top-dose-only effect;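 also: potency is read from the fitted curve at half-maximal effect; 0% = DMSO controls and full agonism = EC100 isoproterenol or metaproterenol; nearly all actives have a fitted effect of over 65% in size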
Target sequence (P07550 whole entry, looked up): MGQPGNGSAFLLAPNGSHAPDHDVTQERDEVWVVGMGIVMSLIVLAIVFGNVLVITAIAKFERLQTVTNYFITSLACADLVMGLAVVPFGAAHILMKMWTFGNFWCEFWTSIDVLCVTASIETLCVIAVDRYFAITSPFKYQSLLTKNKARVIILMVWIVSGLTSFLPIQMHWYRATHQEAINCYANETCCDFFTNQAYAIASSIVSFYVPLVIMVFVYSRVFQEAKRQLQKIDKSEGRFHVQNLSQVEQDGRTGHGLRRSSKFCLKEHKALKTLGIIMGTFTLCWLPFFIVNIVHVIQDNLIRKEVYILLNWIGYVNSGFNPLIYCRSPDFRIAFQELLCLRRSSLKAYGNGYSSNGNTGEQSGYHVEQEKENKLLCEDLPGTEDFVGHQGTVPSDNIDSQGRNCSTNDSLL
D3 antag = antagonists of human D3 dopamine receptor | P35462 | D3R cells, DiscoveRx beta-arrestin luminescence, antagonist mode; active compounds read low | max response, negative = inhibition, % | hit rate 2.5% among 360,000 | AID 652054; in the data active = max response below about -50%; inconclusive = no clear call, values can overlap the other calls; also: % is scaled to controls: 0 for no effect and ±100 for the full control effect
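Cells expressing the human receptor were seeded at 1500 cells/well, incubated overnight at 37 degrees C in 5% CO2, then exposed to library compounds with dopamine controls for 90 minutes at 37 degrees C before luminescent detection.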
DRD3 agonist = agonists of human D3 dopamine receptor; P35462; D3R DiscoveRx beta-arrestin cells, luminescence, 90 min; max activation, %; hit rate 0.58% among 410,000; AID 652048; in the data active = max activation above about 30%; also: 0% is about no effect
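Agonist mode: compounds and dopamine controls were applied to plated cells for 90 min at 37 degrees C after an overnight attachment at 1500 cells/well. Luminescent read-out followed 30 - 60 minutes at room temperature with DiscoveRx detection reagent.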
An asterisk follows results filed as active. Sampled rows, rich in hits. Any-hit rate of the full collection: about 2.8%.

How did Fc1ccc(-c2noc3ncnc(NCCc4ccccc4)c23)cc1 do in these assays?
DRD3 agonist: -10

How did COc1ccc(NC(=O)Cn2c(=O)oc3cc(S(=O)(=O)N4CCCCC4C)ccc32)cc1 (stereo not drawn) do in these assays?
DRD3 agonist: 6

What do the screens show for `OCCN1CCN(CCOc2cccc(Cl)c2)CC1`?
Giardia kill: -20; B2AR arrestin: -1%; D3 antag: inconclusive; DRD3 agonist: 40*

What do the screens show for `CCN(C(=O)CSc1nc2ccccc2n1Cc1cc(C)ccc1C)c1ccccc1`?
DRD3 agonist: -11

Results for CC1CCCCN1CCCNc1ccc(C(CC(N)=O)NC(=O)Cc2ccc(Br)cc2)cc1[N+](=O)[O-] (stereo not drawn) ?
Giardia kill: -7; B2AR arrestin: 0%; D3 antag: -52*; DRD3 agonist: 1

What do the screens show for `COc1ccc(C(C)=O)cc1CSC(=N)N`?
Giardia kill: 6; B2AR arrestin: -1%; D3 antag: -54*; DRD3 agonist: -5

What do the screens show for `Cc1ccc(C)n1CCN1CCN(C(=O)c2ccc(Cl)cc2)CC1`?
Giardia kill: -11; B2AR arrestin: 8%; D3 antag: -78*; DRD3 agonist: -13

How did CC(C)(C)OC(=O)N1CCC(c2c(C(=O)N3CCOCC3)cnn2-c2cccc(F)c2)CC1 do in these assays?
DRD3 agonist: 74*

How did CCOC(=O)C(CCCCOc1cccc(CC)c1)C(=O)OCC do in these assays?
Giardia kill: -4; B2AR arrestin: -2%; D3 antag: -18; DRD3 agonist: 10

Results for CCn1ccc2cc(S(=O)(=O)N3CCCN(C(=O)Nc4ccc(C)cc4)CC3)ccc21 ?
DRD3 agonist: 1

What do the screens show for `Cc1nn(CCCC(=O)Nc2ccccc2C(F)(F)F)c(=O)c2c1sc1ccccc12`?
DRD3 agonist: 3

What do the screens show for `CCN(CC)C(=O)C1CCN(Cc2cccc(OCc3ccccc3)c2)CC1`?
Giardia kill: -1; B2AR arrestin: 0%; D3 antag: -61*; DRD3 agonist: 1

How did Cc1ccc(-n2c(Cl)c(Cl)nc(Cl)c2=O)cc1 do in these assays?
Giardia kill: -4; B2AR arrestin: inconclusive; D3 antag: -106*; DRD3 agonist: -48

Results for Cc1ccc(C(=O)C2=C(O)C(=O)N(Cc3cccnc3)C2c2cccc(Oc3ccccc3)c2)o1 (stereo not drawn) ?
Giardia kill: -4; D3 antag: -69*; DRD3 agonist: 2

How did COc1ccc(SCC(CC(C)C)N2CCN(C)CCC2=O)cc1 (stereo not drawn) do in these assays?
Giardia kill: 21

How did CCc1ccc(C(c2ccc(CC)cc2)C(Cl)Cl)cc1 do in these assays?
Giardia kill: -4; B2AR arrestin: 0%; D3 antag: -110*; DRD3 agonist: 0

How did CN(C)c1nc(=NCc2cccs2)ss1 do in these assays?
Giardia kill: -81*; D3 antag: -15; DRD3 agonist: -2

What do the screens show for `O=C(CN(Cc1ccccc1)C1=NCCS1)c1ccc(Cl)cc1`?
Giardia kill: 2; B2AR arrestin: 0%; D3 antag: -64*; DRD3 agonist: -12

Results for CC(=O)c1ccc(NC(=O)c2ccc3c(c2)N(Cc2cccc(Cl)c2)C(=O)c2ccccc2S3(=O)=O)cc1 ?
DRD3 agonist: -2

What do the screens show for `COc1ccc(C(CNC(=O)COc2cc(C)cc(C)c2)N2CCCCC2)cc1` (stereo not drawn)?
DRD3 agonist: -21

How did Cc1ccc(C2Nc3cccc4cccc(c34)N2)s1 do in these assays?
Giardia kill: -13; B2AR arrestin: 4%; D3 antag: -61*; DRD3 agonist: -3

Results for O=C1OCCN1CCN(CN1C(=O)CCC1=O)CN1C(=O)CCC1=O ?
Giardia kill: 7; B2AR arrestin: 0%; D3 antag: -57*; DRD3 agonist: -3

Results for Nc1nnc(CC(=O)N/N=C/c2cccc([N+](=O)[O-])c2)s1 ?
Giardia kill: -10; B2AR arrestin: 0%; D3 antag: 0; DRD3 agonist: -13

What do the screens show for `Cc1c(C2=CCN(S(=O)(=O)c3ccc(CC(C)C)cc3)CC2)c2ccccc2n1CC(=O)N1CCCC1`?
DRD3 agonist: -23

How did C#CC1(O)CC[C@H]2[C@@H]3CCC4=CCCC[C@@H]4[C@H]3CC[C@@]21C (stereo partly drawn) do in these assays?
DRD3 agonist: 5

What do the screens show for `CN(C/C=C/c1ccccc1[N+](=O)[O-])Cc1ccccc1`?
Giardia kill: 4; B2AR arrestin: -1%; D3 antag: -80*; DRD3 agonist: 0

Results for CCCCN1C2CCCC1CC(NC(=O)c1ccccc1Cl)C2 (stereo not drawn) ?
Giardia kill: 10; B2AR arrestin: 1%; D3 antag: 11; DRD3 agonist: -10

What do the screens show for `O=C(OCc1nc2ccccc2[n+]([O-])c1C(=O)c1ccccc1)c1cccnc1`?
Giardia kill: inconclusive; B2AR arrestin: 11%; D3 antag: -55*; DRD3 agonist: 2

Results for Cc1cc(C)c2c(=O)n(CC(=O)NCCCN3CCN(c4ccccc4F)CC3)sc2n1 ?
Giardia kill: -9; B2AR arrestin: 0%; D3 antag: -70*; DRD3 agonist: 8

Results for O=S(=O)(c1ccccc1F)N1CCN(c2nc(-c3cccs3)nc3ccccc23)CC1 ?
Giardia kill: -7

What do the screens show for `CCOC(=O)c1nn(C)c(C)c1Cl`?
Giardia kill: -8; B2AR arrestin: 0%; D3 antag: -71*; DRD3 agonist: -30

How did COc1ccc(C2C=C3CNS(=O)(=O)C3CC2OC(=O)c2ccc(C(F)(F)F)cc2)cc1 (stereo not drawn) do in these assays?
Giardia kill: -9

Results for COc1cccc(N2CCN(Cc3cc(=O)oc4cc(C)ccc34)CC2)c1 ?
DRD3 agonist: -13

Results for N#Cc1cccc(NC(=O)Cn2c3[n+](c4ccc(C(F)(F)F)cc42)CCCCC3)c1 ?
Giardia kill: -9; B2AR arrestin: -1%; D3 antag: -74*; DRD3 agonist: -52

Results for O=C(NCCN1CCN(C(=O)c2cccs2)CC1)C(=O)Nc1ccc(Br)cc1 ?
Giardia kill: 26; B2AR arrestin: 0%; D3 antag: -25; DRD3 agonist: -1

Results for CCCC(=O)Nc1nnc(S(=O)(=O)N(C)Cc2ccc(Cl)cc2)s1 ?
DRD3 agonist: 8

What do the screens show for `O=C(Oc1ccccc1)c1cccc2cccnc12`?
Giardia kill: -20; B2AR arrestin: 9%; D3 antag: -54*; DRD3 agonist: -6

Results for Cc1cc(C(=O)OCC(=O)NCCc2ccccc2)c2ccccc2n1 ?
Giardia kill: -9; B2AR arrestin: 0%; D3 antag: -14; DRD3 agonist: 51*

Results for Cc1ccc(CN=c2c([N+](=O)[O-])nn(-c3cccc(Cl)c3)n2O)cc1 ?
Giardia kill: inconclusive; B2AR arrestin: 0%; D3 antag: -14; DRD3 agonist: 3
